Compound activity deposited in PubChem by several laboratories.
Hits are enriched below; roughly 3.4% of the tested compounds scored in any of these assays.
ANO1 activ – TMEM16A chloride channel activators or potentiators, primary screen, cell-based, HTS; Anoctamin-1 (Mus musculus), Q8BHY3; 0.3% of 340,000 active; AID 623877, 2012; HEK293 TMEM16A/YFP-H148Q/I152L, iodide quench fluorescence; active compounds read low; B-score at 10 µM;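 active = fluorescence-ratio B-score plate-corrected deviation score at least 3 library SD below zero, with starting fluorescence score within 5 deviations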;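 note: channel opened by trigger with iodide after compound preincubation; score built on the fluorescence ratio of max minus min over baseline; more negative score means more quench and so TMEM16A activation or potentiation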
Target sequence (Q8BHY3 whole entry, looked up): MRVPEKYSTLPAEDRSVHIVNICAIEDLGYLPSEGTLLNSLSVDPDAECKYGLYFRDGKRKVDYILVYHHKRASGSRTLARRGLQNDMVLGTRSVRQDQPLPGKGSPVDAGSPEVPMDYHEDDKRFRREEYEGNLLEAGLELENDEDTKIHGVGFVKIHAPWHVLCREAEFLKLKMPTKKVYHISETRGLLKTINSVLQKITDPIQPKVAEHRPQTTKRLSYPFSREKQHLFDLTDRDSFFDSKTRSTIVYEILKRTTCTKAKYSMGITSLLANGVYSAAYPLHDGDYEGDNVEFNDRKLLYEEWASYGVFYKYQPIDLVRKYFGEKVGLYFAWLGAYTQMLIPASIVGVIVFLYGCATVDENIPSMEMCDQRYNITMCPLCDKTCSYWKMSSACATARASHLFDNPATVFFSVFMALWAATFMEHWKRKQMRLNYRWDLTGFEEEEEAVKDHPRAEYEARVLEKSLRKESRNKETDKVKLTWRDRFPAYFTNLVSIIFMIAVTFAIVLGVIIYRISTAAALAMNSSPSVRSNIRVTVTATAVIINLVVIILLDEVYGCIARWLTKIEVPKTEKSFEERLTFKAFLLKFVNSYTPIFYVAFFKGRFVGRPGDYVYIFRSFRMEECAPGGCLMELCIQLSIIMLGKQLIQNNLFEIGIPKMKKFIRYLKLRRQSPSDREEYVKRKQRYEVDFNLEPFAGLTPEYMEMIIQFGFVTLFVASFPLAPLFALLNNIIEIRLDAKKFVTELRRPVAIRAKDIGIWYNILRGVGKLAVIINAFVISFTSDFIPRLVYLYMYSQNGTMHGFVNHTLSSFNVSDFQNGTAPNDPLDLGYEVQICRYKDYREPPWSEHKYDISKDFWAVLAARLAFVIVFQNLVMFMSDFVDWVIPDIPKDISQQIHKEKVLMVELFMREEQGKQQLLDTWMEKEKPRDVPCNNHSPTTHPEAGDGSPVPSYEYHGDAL
MEKK2mut PB1 HTS – MEK5 binding signal on mutant MEKK2 PB1, primary screen, biochemical, multiplex bead flow cytometry, Alexa488-MEK5 | Alexa488-MEK5 binding to MEKK2 mutant | percent response, % at 10 µM | 0.35% of 290,000 active; in the data active = percent response above about 24%, passing the limit was not always enough
ANO1 block – TMEM16A chloride channel inhibitors, primary screen, cell-based, HTS | 1.2% of 310,000 active | Anoctamin-1 (Mus musculus), Q8BHY3 | AID 588511, 2011 | normalized B-score (activity score, 25-100; higher = stronger inhibition) at 10 µM | HEK293 TMEM16A/YFP iodide influx fluorescence, ionomycin;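 active = ratio plate-corrected score three or more library SD toward inhibition, starting fluorescence score within five deviations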;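 note: score derived from kinetic fluorescence span divided by baseline fluorescence per well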
MEKK3 PB1 HTS – modulators of MEKK3-MEK5 PB1 binding, primary screen, biochemical, wildtype MEKK3, multiplex bead flow cytometry, Alexa488-MEK5; Mitogen-activated protein kinase kinase kinase 3 (Homo sapiens), Q99759; bead-based flow cytometry, Alexa488-MEK5 binding to MEKK3; actives lie on both sides; 0 = blocked by unlabeled MEK5, 100 = vehicle; binding response (% of control), % at 10 µM; 1.4% of 290,000 active; AID 1529, 2009;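 active = binding response more than 3 SD above or below the average of its plate-row segment, actives on both sides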;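 note: Alexa488 bead fluorescence after subtracting the streptavidin-only scavenger bead signal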
MEKK2 WT-MEK5 – modulators of MEK5 binding to wildtype MEKK2, primary screen, biochemical, multiplex bead flow cytometry, Alexa488-MEK5. Mitogen-activated protein kinase kinase kinase 2 (Homo sapiens), Q9Y2U5. Alexa488-MEK5 binding to MEKK2 WT; actives lie on both sides. 1.1% of 290,000 active. AID 1531, 2009. binding response (% of control), % at 10 µM; in the data active = binding response below about 67% or above about 130%
NTR1 agonist – agonists of human NTR1, primary screen, imaging, U2OS cells, beta-arrestin-GFP, high content. AID 493036, 2011. Neurotensin receptor type 1 (Homo sapiens), P30989. activation, % at 20 µM. NTR1-U2OS beta-arrestin-GFP spot imaging, agonist mode. 0.17% of 330,000 active;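 active = activation at or above 40% of the spot to cytoplasm intensity ratio, with at least 20 cells analyzed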;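 note: 0% = DMSO without peptide and 100% = 100 nM NTR1 peptide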
MEKK2wt confirm – modulators of MEK5 binding to wildtype MEKK2, confirmation, biochemical, single concentration, multiplex bead flow cytometry; shares compounds with MEKK3 PB1 HTS; Alexa488-MEK5 binding to MEKK2 WT; actives lie on both sides; binding response (% of control), % at 10 µM; 2.4% of 5,900 active; in the data active = binding response below about 16% or above about 210%; inactive = in between
MEKK2mut-MEK5 – mutant MEKK2 PB1-MEK5 binding signal retest – biochemical, single concentration, multiplex bead flow cytometry, confirmation; 2% of 5,900 active; percent response, % at 10 µM; Alexa488-MEK5 binding to MEKK2 mutant; shares compounds with MEKK3 PB1 HTS; in the data active = percent response mostly above about 71%, no sharp cut-off; inactive = mostly below about 38%;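 note: higher means compound restores mutant binding toward wildtype level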
MEKK3 confirm – MEKK3 wild-type PB1 binding to MEK5, inhibitors, confirmation, biochemical, bead multiplex flow cytometry, single concentration, wildtype; shares compounds with MEKK3 PB1 HTS; Alexa488-MEK5 binding to MEKK3; active compounds read low; binding response (% of control), % at 10 µM; 1.8% of 5,900 active;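 active = binding response below 72% of control, or above a set upper limit, though filed actives all read lower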;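 note: 100% = DMSO only wells and 0% = binding blocked by excess unlabeled MEK5; lower values mean stronger disruption of MEK5 binding to MEKK3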
An asterisk follows results filed as active; [ ] = remark or other dose.

`CCN1C(=O)/C(=C\C=C2/C=CC=CN2CC)SC1=S` gave ANO1 activ inactive, MEKK2mut PB1 HTS -1, ANO1 block inactive, MEKK3 PB1 HTS 105, MEKK2 WT-MEK5 104 and NTR1 agonist 2.
For O=C(c1cc(COc2ccc(F)cc2Cl)on1)N(CCO)Cc1cccs1 the results were ANO1 activ inactive, MEKK2mut PB1 HTS 2, ANO1 block inactive, MEKK3 PB1 HTS 101, MEKK2 WT-MEK5 95 and NTR1 agonist 1.
`CCC1SC(CC)C(=O)N(CC(=O)Nc2ccc3c(c2)OCO3)C1=O` (stereo unspecified) gave ANO1 activ inactive, MEKK2mut PB1 HTS 0, ANO1 block inactive, MEKK3 PB1 HTS 133*, MEKK2 WT-MEK5 102, NTR1 agonist 0, MEKK2wt confirm 109, MEKK2mut-MEK5 3 and MEKK3 confirm 102.
For OCCCCNCc1cc(Br)ccc1OCc1ccccc1F the results were ANO1 activ inactive, MEKK2mut PB1 HTS 24, ANO1 block inactive, MEKK3 PB1 HTS 103, MEKK2 WT-MEK5 148*, NTR1 agonist -1, MEKK2wt confirm 157, MEKK2mut-MEK5 32 and MEKK3 confirm 109.
CC1(c2ccc(OC(F)F)cc2)NC(=O)N(CC(=O)NC2CCCC2)C1=O (stereo unspecified) was read as ANO1 activ inactive and NTR1 agonist 4.
CC(/C=C/c1ccco1)=N\NC(=O)C(O)c1ccccc1 (stereo unspecified) was read as ANO1 activ inactive, MEKK2mut PB1 HTS 0, ANO1 block inactive, MEKK3 PB1 HTS 133*, MEKK2 WT-MEK5 110, NTR1 agonist -2, MEKK2wt confirm 104, MEKK2mut-MEK5 11 and MEKK3 confirm 99.
For CCOc1ccc(N=C(/C(C(=O)C(=O)N2CCOCC2)=C(/O)c2ccccc2)c2ccccc2)cc1 the results were ANO1 activ inactive, MEKK2mut PB1 HTS -37, ANO1 block inactive, MEKK3 PB1 HTS 49*[inhibitor], MEKK2 WT-MEK5 78, NTR1 agonist 0, MEKK2wt confirm 91, MEKK2mut-MEK5 -9 and MEKK3 confirm 98.
`COC(=O)c1ccc(CSc2nnc(NCc3ccccc3)s2)o1` gave ANO1 activ inactive, MEKK2mut PB1 HTS 12, ANO1 block inactive, MEKK3 PB1 HTS 114, MEKK2 WT-MEK5 113 and NTR1 agonist -2.
Cc1ccc2oc(=O)n(CC(=O)OCCC(C)C)c2c1 was read as ANO1 activ inactive, MEKK2mut PB1 HTS -3, ANO1 block inactive, MEKK3 PB1 HTS 74*[inhibitor], MEKK2 WT-MEK5 71, NTR1 agonist 0, MEKK2wt confirm 102, MEKK2mut-MEK5 -4 and MEKK3 confirm 101.
CC12CCC(C(=O)NNc3ccc([N+](=O)[O-])cc3)(OC1=O)C2(C)C (stereo unspecified) was read as ANO1 activ inactive, MEKK2mut PB1 HTS 29, ANO1 block inactive, MEKK3 PB1 HTS 132*, MEKK2 WT-MEK5 129, NTR1 agonist -1, MEKK2wt confirm 103, MEKK2mut-MEK5 4 and MEKK3 confirm 104.
For COC(=O)Nc1nn(-c2ccc(Cl)cc2)c(=O)c(C#N)c1C the results were ANO1 activ inactive, MEKK2mut PB1 HTS -2, ANO1 block inactive, MEKK3 PB1 HTS 107, MEKK2 WT-MEK5 107 and NTR1 agonist 3.
Screening CC(OC(=O)Cc1c[nH]c2ccccc12)C(=O)Nc1ccccc1[N+](=O)[O-] (stereo unspecified) returned ANO1 activ inactive, ANO1 block inactive and NTR1 agonist 1.
`CCOc1ccc(NC(=O)c2ccc3nccnc3c2)cc1` gave ANO1 activ inactive, ANO1 block inactive and NTR1 agonist 0.
`CC(C)(C)c1ccc(OCCCC(=O)Nc2ccc(S(N)(=O)=O)cc2)cc1` gave ANO1 activ inactive, MEKK2mut PB1 HTS -24, ANO1 block inactive, MEKK3 PB1 HTS 66, MEKK2 WT-MEK5 63 and NTR1 agonist 4.
`Cc1cc(C(C)(C)C)ccc1OCCOCCN1CCCC1` gave ANO1 activ inactive, MEKK2mut PB1 HTS 1, ANO1 block inactive, MEKK3 PB1 HTS 136*, MEKK2 WT-MEK5 110, NTR1 agonist 2, MEKK2wt confirm 108, MEKK2mut-MEK5 -2 and MEKK3 confirm 100.
For COc1cc(O)c(C(CC(=O)N2CCN(c3ccccc3)CC2)c2ccc3c(c2)OCO3)c(OC)c1 (stereo unspecified) the results were ANO1 activ inactive, MEKK2mut PB1 HTS 0, ANO1 block inactive, MEKK3 PB1 HTS 130*, MEKK2 WT-MEK5 153*, NTR1 agonist -4, MEKK2wt confirm 100, MEKK2mut-MEK5 -7 and MEKK3 confirm 104.
For CC1c2ccccc2N(NC(=O)Cc2ccccc2)C1C (stereo unspecified) the results were ANO1 activ inactive, MEKK2mut PB1 HTS 28, ANO1 block inactive, MEKK3 PB1 HTS 135*, MEKK2 WT-MEK5 131, NTR1 agonist 0, MEKK2wt confirm 101, MEKK2mut-MEK5 1 and MEKK3 confirm 102.
Cc1cc(C(=O)COc2cccnc2[N+](=O)[O-])c(C)n1Cc1cccs1 was read as ANO1 activ inactive, MEKK2mut PB1 HTS -1, ANO1 block inactive, MEKK3 PB1 HTS 103, MEKK2 WT-MEK5 95 and NTR1 agonist 0.
`COC(=O)c1c(NC(=O)Cc2cccs2)sc2c1CCC(C)C2` (stereo unspecified) gave ANO1 activ inactive, MEKK2mut PB1 HTS 1, ANO1 block inactive, MEKK3 PB1 HTS 104, MEKK2 WT-MEK5 97 and NTR1 agonist 13.
For COCC(C)NC(=O)CSc1ncnc2sc(-c3ccccc3)cc12 (stereo unspecified) the results were ANO1 activ inactive, MEKK2mut PB1 HTS 3, ANO1 block inactive, MEKK3 PB1 HTS 100, MEKK2 WT-MEK5 99 and NTR1 agonist 2.
